Experimental data taken from PubChem BioAssay (EPA / NIEHS).
Several values for one entry are separate records, joined by “and”; a condition that tells them apart may be missing. Identical values can stand only once. Inconclusive results are not listed. Some structures have more than one record in an assay (separate samples or runs), and their calls can disagree. Activity calls are given as the source filed them. Rule for the calls, unless noted: active = hit-call score of the fitted dose curve at least 0.9, where 1 is the maximum; inactive = score below 0.9.

Legend:
[1] = CCTE_Mundy_HCI_Cortical_NOG_NeuronCount: CCTE's Neurite Outgrowth Assay in rat cortical cells for Neuron Count, Mundy Lab (AID 2284236; active = hit-call score of the fitted dose curve at least 0.9, where 1 is the maximum;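 note: neurons counted by imaging betaIII-tubulin and Hoechst stained cortical cells; cells exposed to compound for about 48 hours before fixation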)
Protocol: CCTE_Mundy_HCI_Cortical_NOG is a multiplexed, cell-based-readout assay that uses rat primary cortical cells with measurements taken at 50.33 hours after chemical dosing in a microplate: 96-well plate.CCTE_Mundy_HCI_Cortical_NOG_NeuronCount is one of four components of the CCTE_Mundy_HCI_Cortical_NOG assay. It measures cell viability related to the number of neurons using High Content Imaging of fluorescently labelled markers.[…] Using a type of morphology reporter, loss -of-signal activity can be used to understand developmental effects.
Exposure starts 2 hours post-plating by adding 10 ul of the working solution to 90 ul of media in the wells for a 1/10 dilution. Forty-eight hours after chemical treatment cells are fixed by direct addition of 100 ul of warm (37C) Dulbecco's phosphate buffered saline (DPBS) fixative solution containing 8% paraformaldehyde, 8% sucrose, and 0.1% of 3 mg/ml Hoechst 33342 into each well. Primary antibodies are prepared by dilution in Immunocytochemical Staining Buffer (ISB), 10X Dulbecco's PBS, 0.1% Saponin, 5% Bovine Serum Albumin, 0.5% NaN3 (Sodium Azide) and betaIII-tubulin (rabbit anti-betaIII-tubulin, 1:800) followed by Alexa Fluor-488 secondary (1:500) to label neuronal cell bodies and neurites. A Cellomics ArrayScan VTi HCS Reader is used for automated image acquisition and analysis of neurite outgrowth.

[2] = CCTE_Mundy_HCI_Cortical_NOG_BPCount: CCTE's Neurite Outgrowth Assay in rat cortical cells for Branch Point Count, Mundy Lab (AID 2284237);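 for AC50: branch points counted about two days after chemical exposure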
Method in brief: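 Measured 50.33 h after dosing, this morphology endpoint uses rat primary cortical cultures labelled for betaIII-tubulin. Branch points are quantified by high-content imaging, with DMSO as negative control and baseline.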

[3] = CCTE_Mundy_HCI_hNP1_Casp3_7: CCTE's Caspase-Glo 3/7 Assay in human neuroprogenitor cells for Apoptosis, Mundy Lab (AID 2284240)
Method in brief: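 Luminescent caspase-3/7 readout, 26.5 h post-dose, in human neural progenitor cells from WA09 embryonic stem cells. Cells grew 40–44 h at 37 °C, 5% CO2 before chemical addition. Activity analysed as signal increase over DMSO baseline.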

[4] = CCTE_Mundy_HCI_hNP1_CellTiter: CCTE's Cell Titer-Glo 2 Assay in human neuroprogenitor cells for Viability, Mundy Lab (AID 2284241; active = hit-call score of the fitted dose curve at least 0.9, where 1 is the maximum;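 for AC50: a hit is a drop in ATP luminescence versus DMSO meaning reduced viability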)
Method in brief: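 Viability read as luminescent ATP content (CellTiter-Glo, 30 min room temperature) twenty-four hours after dosing, relative to DMSO. Cells: WA09-derived hNP1 neuroprogenitors on poly-L-ornithine/laminin, plated 40 to 44 hours before chemical.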

[5] = CCTE_Mundy_HCI_Cortical_Synap_Neur_Matur_NeuronCount: CCTE's Synaptogenesis and Neurite Maturation Assay in rat cortical cells for Neuron Count, Mundy Lab (AID 2284242; active = hit-call score of the fitted dose curve at least 0.9, where 1 is the maximum;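 for AC50: hits reduce neuron count versus DMSO baseline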)
Method in brief: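 Measured at DIV 12: fluorescently labelled neurons (Hoechst nuclei, MAP2) in rat primary cortical cultures, counted by high-content imaging. AraC suppressed glia from DIV 5; DMSO served as negative control.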

[6] = read-out: Collagen I, COL1A1 (gene 1277); test: BSK_MyoF_CollagenI: BioMAP Diversity Plus: MyoF Assay for Collagen I Biomarker Activity (AID 2284238); settings: primary human lung fibroblasts
Method in brief: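 Primary human lung fibroblasts (MyoF system) treated 24 h; Collagen I quantified by ELISA and fitted in positive direction against DMSO. Parallel SRB total-protein staining assessed overt cytotoxicity.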

[7] = read-out: Collagen III, COL3A1 (gene 1281); test: BSK_MyoF_CollagenIII: BioMAP Diversity Plus: MyoF Assay for Collagen III Biomarker Activity (AID 2284239); settings: primary human lung fibroblasts
Method in brief: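 Primary human lung fibroblasts (BioMAP MyoF system) exposed 24 h. Collagen III measured by ELISA; positive-direction fit relative to DMSO.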

[8] = read-out: Interleukin 17F (IL17F), IL17F (gene 112744); test: BSK_BT_xIL17F: BioMAP Diversity Plus: BT Assay for Interleukin 17F (IL17F) Biomarker Activity (AID 2284243); settings: primary human B cells with PBMC
Method in brief: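 Human PBMC co-cultured with B cells, compound exposure 24 h; secreted IL-17F quantified by Luminex xMAP, referenced to DMSO control. PBMC viability measured in parallel by Alamar Blue reduction.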

[9] = read-out: Actin alpha 1 (ACTA1), ACTA1 (gene 58); test: BSK_MyoF_ACTA1: BioMAP Diversity Plus: MyoF Assay for Actin alpha 1 (ACTA1) Biomarker Activity (AID 2284244); settings: primary human lung fibroblasts
Method in brief: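 MyoF fibroblast system (human lung); a-SMA quantified via ELISA at 24 h; DMSO-normalised, gain-of-signal endpoint.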

[10] = read-out: Interleukin 2 (IL2), IL2 (gene 3558); test: BSK_BT_xIL2: BioMAP Diversity Plus: BT Assay for Interleukin 2 (IL2) Biomarker Activity (AID 2284245); settings: primary human B cells with PBMC
Method in brief: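 Co-cultures of primary human B cells and PBMC are treated with chemical and sampled at 24 h. IL-2 secretion is quantified by Luminex xMAP, with DMSO-treated wells as baseline.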

Measured: AC50

CC(C)c1c(C(=O)Nc2ccccc2)c(-c2ccccc2)c(-c2ccc(F)cc2)n1CC[C@@H](O)C[C@@H](O)CC(=O)O
active: [1] 7.8 µM | [2] 0.0896 µM | [3] 12.1 µM | [4] 12.8 µM | [5] 5.15 µM

Cc1cccc2c1ccc1ccccc12
active: [8] 20 µM
inactive: [6] | [7] | [9] | [10]

CN(CCO)S(=O)(=O)C(F)(F)C(F)(F)C(F)(F)C(F)(F)C(F)(F)C(F)(F)C(F)(F)C(F)(F)F
active: [6] 1.82 µM and 2.36 µM | [8] 1.93 µM
inactive: [7] | [8] | [9] | [10]

CN(Cc1cnc2nc(N)nc(N)c2n1)c1ccc(C(=O)N[C@@H](CCC(=O)O)C(=O)O)cc1
inactive: [1] | [2] | [6] | [7] | [3] | [4] | [5] | [8] | [9] | [10]

C=CC(=O)OCCC(F)(F)C(F)(F)C(F)(F)C(F)(F)C(F)(F)C(F)(F)C(F)(F)C(F)(F)F
inactive: [6] | [7] | [3] | [4] | [8] | [9] | [10]

CCCCC(CC)C(=O)OCCOCCOCCOCCOC(=O)C(CC)CCCC (stereo not given)
inactive: [6] | [7] | [8] | [9]
active: [10] 0.016 µM

C=CC(=C)CC/C=C(\C)CCC=C(C)C
inactive: [6] | [7] | [8] | [9] | [10]

CCOC(=O)CN[C@@H](C(=O)N1CC[C@H]1C(=O)NCc1ccc(/C(N)=N/O)cc1)C1CCCCC1
inactive: [6] | [7] | [8] | [9] | [10]

CCCCCCCCCCCCCCCCCC[N+](C)(C)Cc1ccccc1
active: [6] 1.02 µM | [7] 2.09 µM | [8] 2.42 µM | [9] 2.7 µM | [10] 1.97 µM

O=P(O)(O)CCC(F)(F)C(F)(F)C(F)(F)C(F)(F)C(F)(F)C(F)(F)F
inactive: [6] | [7] | [3] | [4] | [8] | [9] | [10]

Nc1ccn([C@@H]2O[C@H](CO)[C@@H](O)C2O)c(=O)n1 (stereo not given in full)
active: [1] 2.74 µM | [3] 0.207 µM | [5] 10.8 µM

Cc1ccc(N=Nc2c(O)ccc3ccccc23)c(C)c1
inactive: [6] | [7] | [8] | [9] | [10]

CC(=O)Nc1ccc(O)cc1
inactive: [1] | [3]

O=C(CC(=O)C(F)(F)C(F)(F)C(F)(F)F)c1cccs1
inactive: [3] | [4] | [9]
active: [6] 17.8 µM and 7.76 µM | [7] 8.37 µM and 7.86 µM | [8] 23.2 µM and 25.1 µM | [9] 7.95 µM | [10] 55.6 µM and 46.2 µM

OCC(F)(F)C(F)(F)C(F)(F)C(F)(F)C(F)(F)C(F)(F)C(F)(F)C(F)(F)C(F)(F)C(F)(F)C(F)(F)F
inactive: [6] | [7] | [3] | [4] | [9] | [10]
active: [8] 13.9 nM and 23.8 nM

O=C(CCCN1CCC(O)(c2ccc(Cl)cc2)CC1)c1ccc(F)cc1
active: [3] 70.7 µM | [5] 21.9 µM
inactive: [1]

CCCCCc1ccc(O)cc1
inactive: [8] | [10]
active: [6] 24 µM | [7] 16.1 µM | [9] 11.3 µM

O=C(O)C(F)(F)OC(F)(F)C(F)(F)OC(F)(F)C(F)(F)OC(F)(F)C(F)(F)C(F)(F)C(F)(F)F
inactive: [9] | [10]
active: [6] 9.61 µM and 5.9 µM | [7] 6.08 µM and 4.89 µM | [8] 49.6 µM and 47 µM | [9] 4.11 µM | [10] 44.9 µM

O=C1NS(=O)(=O)c2ccccc21
inactive: [1] | [2] | [3] | [4] | [5]

O=C(O)CCC(F)(F)C(F)(F)C(F)(F)C(F)(F)C(F)(F)C(F)(F)F
inactive: [6] | [7] | [8] | [9] | [10]
